Residue numbers refer to the chain shown, from its start.
Key:
Assay in all cases: PBM; 200 nM protein, PBS
Settings in all cases: dsDNA, one strand shown
[1] = target: T1, SIX6 (Homo sapiens, UniProt O95475 114-200, L167I)
T1 sequence: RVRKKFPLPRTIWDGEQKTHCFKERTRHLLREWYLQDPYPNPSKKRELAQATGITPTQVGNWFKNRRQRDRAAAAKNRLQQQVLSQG

[2] = target: T2, SIX6 (Homo sapiens, UniProt O95475 114-200, L143V)
T2 sequence: T1 sequence with L30V, I54L

[3] = target: T3, SIX6 (Homo sapiens, UniProt O95475 114-200, H141N)
T3 sequence: T1 sequence with H28N, I54L

[4] = target: T4, SIX6 (Homo sapiens, UniProt O95475 114-200, T165P)
T4 sequence: T1 sequence with T52P, I54L

[5] = target: T5, SIX6 (Homo sapiens, UniProt O95475 114-200, L167M)
T5 sequence: T1 sequence with I54M

[6] = target: T6, SIX6 (Homo sapiens, UniProt O95475 114-200, L143M)
T6 sequence: T1 sequence with L30M, I54L

[7] = target: T7, SIX6 (Homo sapiens, UniProt O95475 114-200, L143I)
T7 sequence: T1 sequence with L30I, I54L

[8] = target: T8, SIX6 (Homo sapiens, UniProt O95475 114-200, T165G)
T8 sequence: T1 sequence with T52G, I54L

[9] = target: T9, SIX6 (Homo sapiens, UniProt O95475 114-200, T139Q)
T9 sequence: T1 sequence with T26Q, I54L

[10] = target: T10, SIX6 (Homo sapiens, UniProt O95475 114-200, T165A)
T10 sequence: T1 sequence with T52A, I54L

[11] = target: T11, SIX6 (Homo sapiens, UniProt O95475 114-200, L167V)
T11 sequence: T1 sequence with I54V

[12] = target: T12, SIX6 (Homo sapiens, UniProt O95475 114-200)
T12 sequence: T1 sequence with I54L

[13] = target: T13, SIX6 (Homo sapiens, UniProt O95475 114-200, T165I)
T13 sequence: T1 sequence with T52I, I54L

Sequence	binding signal [1]	binding signal [2]	binding signal [3]	binding signal [4]	binding signal [5]	binding signal [6]	binding signal [7]	binding signal [8]	binding signal [9]	binding signal [10]	binding signal [11]	binding signal [12]	binding signal [13]
CGGCCCAA	9.05 upbm affinity estimate (log intensity, higher = more binding, comparable within an allelic series)	8.91 upbm affinity estimate (log intensity, higher = more binding, comparable within an allelic series)	9.04 upbm affinity estimate (log intensity, higher = more binding, comparable within an allelic series)	8.99 upbm affinity estimate (log intensity, higher = more binding, comparable within an allelic series)	9.02 upbm affinity estimate (log intensity, higher = more binding, comparable within an allelic series)	8.96 upbm affinity estimate (log intensity, higher = more binding, comparable within an allelic series)	8.94 upbm affinity estimate (log intensity, higher = more binding, comparable within an allelic series)	9.03 upbm affinity estimate (log intensity, higher = more binding, comparable within an allelic series)	9.14 upbm affinity estimate (log intensity, higher = more binding, comparable within an allelic series)	8.99 upbm affinity estimate (log intensity, higher = more binding, comparable within an allelic series)	8.99 upbm affinity estimate (log intensity, higher = more binding, comparable within an allelic series)	8.99 upbm affinity estimate (log intensity, higher = more binding, comparable within an allelic series)	9.03 upbm affinity estimate (log intensity, higher = more binding, comparable within an allelic series)
GAAAGCGC	8.91 upbm affinity estimate (log intensity, higher = more binding, comparable within an allelic series)	8.99 upbm affinity estimate (log intensity, higher = more binding, comparable within an allelic series)	8.85 upbm affinity estimate (log intensity, higher = more binding, comparable within an allelic series)	9.04 upbm affinity estimate (log intensity, higher = more binding, comparable within an allelic series)	8.97 upbm affinity estimate (log intensity, higher = more binding, comparable within an allelic series)	8.96 upbm affinity estimate (log intensity, higher = more binding, comparable within an allelic series)	8.97 upbm affinity estimate (log intensity, higher = more binding, comparable within an allelic series)	9 upbm affinity estimate (log intensity, higher = more binding, comparable within an allelic series)	9 upbm affinity estimate (log intensity, higher = more binding, comparable within an allelic series)	9.02 upbm affinity estimate (log intensity, higher = more binding, comparable within an allelic series)	8.93 upbm affinity estimate (log intensity, higher = more binding, comparable within an allelic series)	8.96 upbm affinity estimate (log intensity, higher = more binding, comparable within an allelic series)	8.97 upbm affinity estimate (log intensity, higher = more binding, comparable within an allelic series)
GGTATCAC	11.6 upbm affinity estimate (log intensity, higher = more binding, comparable within an allelic series)	10.5 upbm affinity estimate (log intensity, higher = more binding, comparable within an allelic series)	11.6 upbm affinity estimate (log intensity, higher = more binding, comparable within an allelic series)	9.55 upbm affinity estimate (log intensity, higher = more binding, comparable within an allelic series)	10.9 upbm affinity estimate (log intensity, higher = more binding, comparable within an allelic series)	11.2 upbm affinity estimate (log intensity, higher = more binding, comparable within an allelic series)	10.6 upbm affinity estimate (log intensity, higher = more binding, comparable within an allelic series)	11.8 upbm affinity estimate (log intensity, higher = more binding, comparable within an allelic series)	11.6 upbm affinity estimate (log intensity, higher = more binding, comparable within an allelic series)	11.6 upbm affinity estimate (log intensity, higher = more binding, comparable within an allelic series)	11.4 upbm affinity estimate (log intensity, higher = more binding, comparable within an allelic series)	11.3 upbm affinity estimate (log intensity, higher = more binding, comparable within an allelic series)	11.4 upbm affinity estimate (log intensity, higher = more binding, comparable within an allelic series)
ATACGATA	11.1 upbm affinity estimate (log intensity, higher = more binding, comparable within an allelic series)	10.4 upbm affinity estimate (log intensity, higher = more binding, comparable within an allelic series)	11 upbm affinity estimate (log intensity, higher = more binding, comparable within an allelic series)	9.94 upbm affinity estimate (log intensity, higher = more binding, comparable within an allelic series)	10.6 upbm affinity estimate (log intensity, higher = more binding, comparable within an allelic series)	10.9 upbm affinity estimate (log intensity, higher = more binding, comparable within an allelic series)	10.4 upbm affinity estimate (log intensity, higher = more binding, comparable within an allelic series)	11.2 upbm affinity estimate (log intensity, higher = more binding, comparable within an allelic series)	11.2 upbm affinity estimate (log intensity, higher = more binding, comparable within an allelic series)	11 upbm affinity estimate (log intensity, higher = more binding, comparable within an allelic series)	10.9 upbm affinity estimate (log intensity, higher = more binding, comparable within an allelic series)	10.9 upbm affinity estimate (log intensity, higher = more binding, comparable within an allelic series)	10.8 upbm affinity estimate (log intensity, higher = more binding, comparable within an allelic series)
GAGTATCA	11.2 upbm affinity estimate (log intensity, higher = more binding, comparable within an allelic series)	10.2 upbm affinity estimate (log intensity, higher = more binding, comparable within an allelic series)	11.3 upbm affinity estimate (log intensity, higher = more binding, comparable within an allelic series)	9.54 upbm affinity estimate (log intensity, higher = more binding, comparable within an allelic series)	10.6 upbm affinity estimate (log intensity, higher = more binding, comparable within an allelic series)	10.9 upbm affinity estimate (log intensity, higher = more binding, comparable within an allelic series)	10.3 upbm affinity estimate (log intensity, higher = more binding, comparable within an allelic series)	11.3 upbm affinity estimate (log intensity, higher = more binding, comparable within an allelic series)	11.2 upbm affinity estimate (log intensity, higher = more binding, comparable within an allelic series)	11.2 upbm affinity estimate (log intensity, higher = more binding, comparable within an allelic series)	11 upbm affinity estimate (log intensity, higher = more binding, comparable within an allelic series)	10.9 upbm affinity estimate (log intensity, higher = more binding, comparable within an allelic series)	11.1 upbm affinity estimate (log intensity, higher = more binding, comparable within an allelic series)
CATGATAC	11.2 upbm affinity estimate (log intensity, higher = more binding, comparable within an allelic series)	10.3 upbm affinity estimate (log intensity, higher = more binding, comparable within an allelic series)	11.2 upbm affinity estimate (log intensity, higher = more binding, comparable within an allelic series)	9.82 upbm affinity estimate (log intensity, higher = more binding, comparable within an allelic series)	10.7 upbm affinity estimate (log intensity, higher = more binding, comparable within an allelic series)	10.9 upbm affinity estimate (log intensity, higher = more binding, comparable within an allelic series)	10.4 upbm affinity estimate (log intensity, higher = more binding, comparable within an allelic series)	11.3 upbm affinity estimate (log intensity, higher = more binding, comparable within an allelic series)	11.2 upbm affinity estimate (log intensity, higher = more binding, comparable within an allelic series)	11.1 upbm affinity estimate (log intensity, higher = more binding, comparable within an allelic series)	11 upbm affinity estimate (log intensity, higher = more binding, comparable within an allelic series)	11 upbm affinity estimate (log intensity, higher = more binding, comparable within an allelic series)	10.9 upbm affinity estimate (log intensity, higher = more binding, comparable within an allelic series)

Source: publication PMC11006913
